Measured values as given in PubChem BioAssay AID1611 (NINDS Approved Drug Screening Program, 2009).

Assay: HSE-luciferase reporter activators – cell-based (AID 1611)
Conditions: human cells, HSE-luciferase heat shock reporter; stronger effect = higher value

| Structure (SMILES) | fold change |
| --- | --- |
| Clc1ccc(CSC(Cn2ccnc2)c2ccc(Cl)cc2Cl)cc1 (configuration not stated) | 0.83 |
| CCC1(CC)C(=O)C=CNC1=O | 1.24 |
| Clc1ccc(COC(Cn2ccnc2)c2ccc(Cl)cc2Cl)cc1 (configuration not stated) | 1.04 |
| CCCCCCCCCCCCCCCC[N+](C)(C)C | 0.93 |
| CCCCC[C@H]1C(=O)O[C@H](C)[C@H](NC(=O)c2cccc(NC=O)c2O)C(=O)O[C@@H](C)[C@@H]1OC(=O)CC(C)C | 0.64 |
| N#CC(O[C@@H]1O[C@H](CO[C@@H]2O[C@H](CO)[C@@H](O)[C@H](O)[C@H]2O)[C@@H](O)[C@H](O)[C@H]1O)c1ccccc1 (some centres not stated) | 0.7 |
| CC(=O)[O][Hg][c]1ccccc1 | 1.14 |
| NCC(O)c1ccc(O)cc1 (configuration not stated) | 1.61 |
| CC(=O)C1=C(O)C2C3c4c[nH]c5cccc(c45)CC3C(C)(C)N2C1=O (configuration not stated) | 1.11 |
| CC[C@@H]1/C=C/C=C/C[C@H](C)[C@@H](O)[C@](C)(O)C(=O)[C@H](C)[C@@H](O)[C@H](C)C(=O)[C@H](C)[C@@H](O)[C@H](C)/C=C/C(=O)O[C@H]2[C@@H](C)[C@@H](CC1)O[C@@]1(CC[C@@H](C)[C@@H](C[C@H](C)O)O1)[C@@H]2C | 1.06 |
| C=C[C@H]1CN2CC[C@H]1C[C@@H]2[C@H](O)c1ccnc2ccccc12 | 1.18 |
| O=P1(N(CCCl)CCCl)NCCCO1 (configuration not stated) | 0.79 |
| CC(CCc1ccccc1)NC(C)C(O)c1ccc(O)cc1 (configuration not stated) | 1.23 |
| CC(=O)Nc1cc([As](=O)(O)O)ccc1O | 0.73 |
| CC(=O)OC1CN2CCC1CC2 (configuration not stated) | 0.77 |
| CN(C)[C@@H]1C(=O)C(C(N)=O)=C(O)[C@@]2(O)C(=O)C3=C(O)c4c(O)ccc(Cl)c4[C@@](C)(O)[C@H]3C[C@@H]12 | 0.9 |
| COc1cc([C@@H]2c3cc4c(cc3[C@H](O)[C@H]3COC(=O)[C@H]23)OCO4)cc(OC)c1OC | 0.57 |
| N#C/C(=C\c1ccc(O)cc1)C(=O)O | 1.34 |
| NCC(CC(=O)O)c1ccc(Cl)cc1 (configuration not stated) | 1.37 |
| C[C@@H]([C@H](O)c1ccccc1)N(C)C | 1.08 |
| O=[N+]([O-])c1cc(O)c(O)c([N+](=O)[O-])c1 | 0.87 |
| NC(=O)CN1CCCC1=O | 0.86 |
| C=CCN1CC[C@]23c4c5ccc(O)c4OC2C(=O)CC[C@@]3(O)[C@H]1C5 (some centres not stated) | 1.1 |
| [N-]=[N+]=CC(=O)OCC(N)C(=O)O (configuration not stated) | 1.29 |
| C[C@@H]1C[C@@H]([C@H](O)CC2CC(=O)NC(=O)C2)C(=O)[C@@H](C)C1 | 0.84 |
| CC(=O)OCC1=C(C(=O)O)N2C(=O)[C@@H](NC(=O)CCCC(N)C(=O)O)C2SC1 (some centres not stated) | 0.85 |
| C[C@H](N)[C@H](O)c1ccc(O)c(O)c1 | 1.53 |
